Laboratory results published in PubChem BioAssay (NCI).
About 79,000 compounds went through this panel and 15% of them were active in at least one assay; those are over-represented in the sample as a whole. The source made the active and inactive calls. No stated cut-off is given here; in the data, active means growth inhibition above about 70%; inactive means the rest.

Experiments:
[1] = NCI Yeast Anticancer Drug Screen. Data for the rad50 strain (AID 155);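 further: 0% = growth of vehicle-only cultures of the same strain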; details: S. cerevisiae rad50 strain growth inhibition, stronger effect = higher value
How it was run: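 Vehicle-treated cultures provide the reference for the growth inhibition reported for compound-exposed, repair-deficient yeast.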

[2] = NCI Yeast Anticancer Drug Screen. Data for the mec2-1 strain (AID 157); details: S. cerevisiae mec2-1 strain, stronger effect = higher value
How it was run: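 Readout is yeast growth inhibition, normalised to vehicle-treated controls, in the mec2-1 strain exposed to compound.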

[3] = NCI Yeast Anticancer Drug Screen. Data for the sgs1 mgt1 strain (AID 161);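 further: 0% = growth of cultures given vehicle only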; details: S. cerevisiae sgs1 mgt1 strain, stronger effect = higher value
How it was run: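 Yeast cells carrying a defined DNA-repair defect were exposed to test compounds. Growth inhibition was measured relative to vehicle-treated controls.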

[4] = NCI Yeast Anticancer Drug Screen. Data for the cln2 rad14 strain (AID 165);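 further: 0% = growth equal to vehicle treated cultures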; details: S. cerevisiae cln2 rad14 strain, stronger effect = higher value
How it was run: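 Relative to vehicle controls, growth inhibition of compound-treated cln2 rad14 yeast was recorded.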

[5] = NCI Yeast Anticancer Drug Screen. Data for the bub3 strain (AID 167); details: S. cerevisiae bub3 mutant strain, stronger effect = higher value
How it was run: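 Mutant yeast screening strain plus compound; vehicle-treated cultures serve as the 0% inhibition reference.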

[6] = NCI Yeast Anticancer Drug Screen. Data for the mlh1 rad18 strain (AID 175); details: S. cerevisiae mlh1 rad18 strain growth inhibition, stronger effect = higher value
How it was run: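 Test agents were incubated with a yeast strain of defined genotype (DNA damage repair defect). Inhibition of growth was derived by comparison with vehicle-exposed cultures.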

[7] = at 5.0 µM (retest, dose inferred, filed as 0.5)
[8] = at 50.0 µM (retest, dose inferred, filed as 5.0)

Measured: growth inhibition

O=C(Nc1cccc(Cl)c1)OCCN(CCOC(=O)Nc1cccc(Cl)c1)C(=O)Nc1cccc(Cl)c1
inactive: [1]; [7] 31% | [2]; [7] 27% | [2]; at 50.0 µM 51.4% | [3]; [7] 36% | [4]; [7] 54% | [5]; [7] 53% | [6]; [7] 62%
active: [1]; [8] 76% | [1]; at 50.0 µM 77.8% | [2]; [8] 80% | [3]; [8] 83% | [3]; at 50.0 µM 90.9% | [4]; [8] 77% | [4]; at 50.0 µM 90.4% | [5]; [8] 79% | [5]; at 50.0 µM 80.4% | [6]; [8] 81% | [6]; at 50.0 µM 83.2%

O=[N+]([O-])c1c(Br)ncn1Cc1ccccc1
active: [1]; [8] 92% | [2]; [8] 98% | [3]; [8] 90% | [4]; [8] 99% | [5]; [8] 99% | [6]; [8] 94%
inactive: [1]; [7] 26% | [1]; at 50.0 µM 68.8% | [2]; [7] 22% | [2]; at 50.0 µM 8.25% | [3]; [7] 14% | [3]; at 50.0 µM 22.4% | [4]; [7] 21% | [4]; at 50.0 µM 7.5% | [5]; [7] 35% | [5]; at 50.0 µM -4.85% | [6]; [7] 49% | [6]; at 50.0 µM 38.4%

Cc1noc(NS(=O)(=O)c2ccc(NCc3c4ccccc4nc4cc(Cl)ccc34)cc2)c1C
inactive: [1]; [7] 4% | [1]; [8] -13% | [2]; [7] 4% | [2]; [8] -7% | [3]; [7] 5% | [3]; [8] -6% | [4]; [7] 1% | [4]; [8] -3% | [5]; [7] 9% | [5]; [8] -3% | [6]; [7] 3% | [6]; [8] -5%
active: [1]; at 50.0 µM 98.5% | [2]; at 50.0 µM 98.9% | [3]; at 50.0 µM 98.5% | [4]; at 50.0 µM 98.2% | [5]; at 50.0 µM 98.2% | [6]; at 50.0 µM 98.3%

CCOc1nc(N)nc(C)c1N=Nc1ccc(Br)cc1
active: [1]; [8] 90% | [1]; at 50.0 µM 70.2% | [3]; [8] 72% | [5]; [8] 88% | [5]; at 50.0 µM 75.9% | [6]; [8] 98%
inactive: [1]; [7] 9% | [2]; [7] 0% | [2]; [8] 32% | [2]; at 50.0 µM 2.6% | [3]; [7] 4% | [3]; at 50.0 µM 22.2% | [4]; [7] 4% | [4]; [8] 30% | [4]; at 50.0 µM -9.65% | [5]; [7] 4% | [6]; [7] 17% | [6]; at 50.0 µM 35.1%

O=C1C2=C(C(=O)c3cnccc31)C1C=CC2CC1 (stereo not given)
active: [1]; [8] 71% | [3]; [8] 78% | [5]; [8] 88% | [6]; [8] 94% | [6]; at 50.0 µM 90.8%
inactive: [1]; [7] 21% | [1]; at 50.0 µM 49.1% | [2]; [7] 17% | [2]; [8] 69% | [2]; at 50.0 µM 31.2% | [3]; [7] 25% | [3]; at 50.0 µM 10.2% | [4]; [7] 16% | [4]; [8] 40% | [4]; at 50.0 µM 15.8% | [5]; [7] 27% | [5]; at 50.0 µM 59.9% | [6]; [7] 40%

Cc1ccccc1C1c2c(C)cccc2C(=O)CC1CC(=O)O (stereo not given)
inactive: [1]; [7] 4% | [1]; [8] 60% | [1]; at 50.0 µM 58% | [2]; [7] 1% | [3]; [7] -1% | [4]; [7] -41% | [4]; at 50.0 µM 13.3% | [5]; [7] 6% | [5]; [8] 67% | [6]; [7] 8%
active: [2]; [8] 72% | [2]; at 50.0 µM 81.5% | [3]; [8] 75% | [3]; at 50.0 µM 82.3% | [4]; [8] 70% | [5]; at 50.0 µM 70% | [6]; [8] 83% | [6]; at 50.0 µM 81.6%

CC(=O)c1c(-c2ccc(Cl)cc2)c(-c2ccc(Cl)cc2)nn(CCO)c1=O
active: [1]; [8] 86% | [1]; at 50.0 µM 97.8% | [2]; [8] 76% | [2]; at 50.0 µM 97.9% | [3]; [8] 89% | [3]; at 50.0 µM 98.2% | [4]; [8] 78% | [4]; at 50.0 µM 89.3% | [5]; [8] 78% | [5]; at 50.0 µM 92.1% | [6]; [8] 80% | [6]; at 50.0 µM 97.8%
inactive: [1]; [7] 12% | [2]; [7] 4% | [3]; [7] 2% | [4]; [7] 3% | [5]; [7] 4% | [6]; [7] 4%

O=[N+]([O-])c1cccc2c1[nH]c1c(-c3ccccc3)nccc12
inactive: [1]; [7] 2% | [2]; [7] 4% | [2]; at 50.0 µM 47.8% | [3]; [7] 4% | [4]; [7] 0% | [4]; [8] 67% | [5]; [7] 1% | [5]; [8] 67% | [5]; at 50.0 µM 40% | [6]; [7] 0%
active: [1]; [8] 83% | [1]; at 50.0 µM 87.8% | [2]; [8] 83% | [3]; [8] 93% | [3]; at 50.0 µM 81% | [4]; at 50.0 µM 80.3% | [6]; [8] 89% | [6]; at 50.0 µM 89.8%

C/C=C1/C=CC2c3[nH]c4ccccc4c3CCN2C1 (stereo not given)
inactive: [1]; [7] -152% | [1]; [8] -150% | [1]; at 50.0 µM 5.35% | [2]; [7] -51% | [2]; [8] -57% | [2]; at 50.0 µM -0.8% | [3]; [7] -62% | [3]; [8] -67% | [3]; at 50.0 µM 2.95% | [4]; [7] -62% | [4]; [8] -72% | [4]; at 50.0 µM 38% | [5]; [7] -73% | [5]; [8] -81% | [5]; at 50.0 µM -13.4% | [6]; [7] -137% | [6]; [8] -107% | [6]; at 50.0 µM 13%

COc1ccc2c(c1)CCn1c(C)c(COC(=O)NC(C)C)c(COC(=O)NC(C)C)c1-2
inactive: [1]; [7] 17% | [2]; [7] 0% | [3]; [7] 33% | [4]; [7] 10% | [5]; [7] 15% | [6]; [7] 17%
active: [1]; [8] 98% | [1]; at 50.0 µM 88.7% | [2]; [8] 98% | [2]; at 50.0 µM 92.3% | [3]; [8] 98% | [3]; at 50.0 µM 89.2% | [4]; [8] 97% | [4]; at 50.0 µM 90.3% | [5]; [8] 98% | [5]; at 50.0 µM 88.7% | [6]; [8] 98% | [6]; at 50.0 µM 87.7%
